Reference: PubChem BioAssay (Tox21)
“And” between values parts separate entries of the source, which are not always exact repeats. Equal values may be shown once. Results filed as inconclusive are left out. The source made the active and inactive calls. Unless noted, calls follow the shape of the dose curve; as a rule, active = well fitted curve in the direction sought with a large enough effect in the repeat runs; inconclusive = weak or mixed curves; inactive = no such curve, though single readings can be large; an effect the other way counts as inactive or inconclusive.

What was measured:
[1] = qHTS assay to identify small molecule antagonists of the glucocorticoid receptor (GR) signaling pathway - cell viability counter screen (AID 720693); also: nearly all actives have a fitted effect of over 55% in size; also: potency is read from the fitted curve at half-maximal effect
[2] = qHTS assay for identifying genotoxic compounds that show differential cytotoxicity against isogenic chicken DT40 cell lines with known DNA damage response pathways - wild type cell line (AID 743012); also: nearly all actives have a fitted effect of over 60% in size; also: potency is read from the fitted curve at half-maximal effect
Summary of the method: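 Endpoint: CellTiter-Glo luminescence, 30 min RT. Cells: wild type DT40, 300/well. Exposure: compounds in DMSO, 40 h, 37 C/5% CO2, after ~0.5 h pre-incubation.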

[3] = qHTS assay for identifying genotoxic compounds that show differential cytotoxicity against isogenic chicken DT40 cell lines with known DNA damage response pathways - Rev3 mutant cell line (AID 743014); also: nearly all actives have a fitted effect of over 55% in size; also: potency is read from the fitted curve at half-maximal effect
[4] = qHTS assay to identify small molecule antagonists of the androgen receptor (AR) signaling pathway - cell viability counter screen (AID 743033; also: nearly all actives have a fitted effect of over 45% in size; also: potency is read from the fitted curve at half-maximal effect)
[5] = qHTS assay to identify small molecule antagonists of the androgen receptor (AR) signaling pathway using the MDA cell line - cell viability counter screen (AID 743041; also: nearly all actives have a fitted effect of over 45% in size; also: potency is read from the fitted curve at half-maximal effect)
Summary of the method: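 In this qHTS counter assay, fluorescence intensity after CellTiter-Fluor addition indicated viability of MDA-kb2 AR-luc cells given compounds and R1881 for 16 h at 37C.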

[6] = qHTS assay for identifying genotoxic compounds that show differential cytotoxicity against isogenic chicken DT40 cell lines with known DNA damage response pathways - Rad54/Ku70 mutant cell line (AID 743015); also: nearly all actives have a fitted effect of over 60% in size; also: potency is read from the fitted curve at half-maximal effect
[7] = biological target: Androgen receptor (Homo sapiens) (UniProt P10275); experiment: qHTS assay to identify small molecule agonists of the androgen receptor (AR) signaling pathway using the MDA cell line (AID 743040; also: nearly all actives have a fitted effect of over 20% in size; also: potency is read from the fitted curve at half-maximal effect)
Androgen receptor (Homo sapiens), sequence (P10275 whole entry, looked up): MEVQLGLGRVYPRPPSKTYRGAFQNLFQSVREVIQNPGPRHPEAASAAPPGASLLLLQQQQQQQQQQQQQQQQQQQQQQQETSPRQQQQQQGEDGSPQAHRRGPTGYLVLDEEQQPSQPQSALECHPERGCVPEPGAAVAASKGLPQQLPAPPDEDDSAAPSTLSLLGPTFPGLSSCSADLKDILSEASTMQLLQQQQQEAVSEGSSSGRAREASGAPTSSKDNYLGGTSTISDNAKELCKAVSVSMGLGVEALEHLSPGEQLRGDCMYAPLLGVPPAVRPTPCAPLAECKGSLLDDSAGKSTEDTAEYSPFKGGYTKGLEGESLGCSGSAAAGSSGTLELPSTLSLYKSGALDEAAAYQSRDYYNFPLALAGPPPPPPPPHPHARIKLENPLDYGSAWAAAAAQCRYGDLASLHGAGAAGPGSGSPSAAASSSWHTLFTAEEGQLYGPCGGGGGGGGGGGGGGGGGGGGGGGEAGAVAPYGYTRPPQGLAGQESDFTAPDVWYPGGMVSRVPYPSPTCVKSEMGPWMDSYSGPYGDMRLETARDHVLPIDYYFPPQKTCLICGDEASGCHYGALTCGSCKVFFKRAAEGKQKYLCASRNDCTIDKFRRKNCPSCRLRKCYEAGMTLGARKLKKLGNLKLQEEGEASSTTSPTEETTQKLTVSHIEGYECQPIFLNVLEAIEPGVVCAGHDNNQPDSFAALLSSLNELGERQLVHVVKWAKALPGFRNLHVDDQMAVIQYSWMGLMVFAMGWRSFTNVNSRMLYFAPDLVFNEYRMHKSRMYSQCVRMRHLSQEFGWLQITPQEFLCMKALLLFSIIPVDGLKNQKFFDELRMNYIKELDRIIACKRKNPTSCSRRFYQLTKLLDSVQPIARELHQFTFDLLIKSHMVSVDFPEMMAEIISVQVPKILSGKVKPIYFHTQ
Summary of the method: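 Cell-based luciferase reporter: MDA-kb2, MMTV promoter (AR + GR response elements). 16 h compound exposure at 37C; ONE-Glo, 30 min RT, luminescence.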

[8] = biological target: Androgen receptor (Homo sapiens) (UniProt P10275); experiment: qHTS assay to identify small molecule antagonists of the androgen receptor (AR) signaling pathway using the MDA cell line (AID 743042; also: nearly all actives have a fitted effect of over 55% in size; also: potency is read from the fitted curve at half-maximal effect)
Summary of the method: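 MDA-kb2 cells (human breast carcinoma, stably carrying an MMTV-luciferase reporter responsive to AR and GR) were plated at 3,000 cells/well and preincubated 5 hr at 37C, then given compound plus R1881 agonist for 16 h. ONE-Glo luminescence was read.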

[9] = biological target: Androgen receptor (Homo sapiens) (UniProt P10275); experiment: qHTS assay to identify small molecule antagonists of the androgen receptor (AR) signaling pathway (AID 743035; active = well fitted inhibition curve with a large enough effect in the signal ratio in the repeat runs, not every such curve was filed as active; the % refers to the signal ratio; also: potency is read from the fitted curve at half-maximal effect)
Summary of the method: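 R1881 agonist challenge of a HEK293 UAS-beta-lactamase AR reporter line in the presence of compound (16 h, 37C); signal taken as FRET fluorescence after 2 h with LiveBLAzer B/G substrate at room temperature.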

[10] = biological target: Androgen receptor (Homo sapiens) (UniProt P10275); experiment: qHTS assay to identify small molecule agonists of the androgen receptor (AR) signaling pathway (AID 743036; active = well fitted activation curve with a large enough effect in the signal ratio in the repeat runs, with a control signal flat, not every such curve was filed as active; the % refers to the signal ratio)
Summary of the method: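 Fluorescence from a beta-lactamase FRET substrate served as read-out in AR-UAS-bla GripTite HEK293 cells. Cells were treated with DMSO-dissolved compounds for 16 h at 37C, then with LiveBLAzer B/G substrate for 2 h at room temperature.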

Measured: Potency

CCCOCC(=Nc1ccc(Cl)cc1C(F)(F)F)n1ccnc1
active: [1] 15.5 µM | [2] 4.32 µM | [3] 4.32 µM | [4] 12.3 µM | [5] 61.1 µM

CN(C)CCc1c[nH]c2cccc(O)c12
inactive: [1] | [4] | [5]
active: [3] 60.5 µM | [6] 42.8 µM

CCCN(CCC)c1c([N+](=O)[O-])cc(S(N)(=O)=O)cc1[N+](=O)[O-]
active: [1] 58.6 µM | [2] 2.06 µM | [3] 16.9 µM | [4] 20.8 µM | [5] 51.8 µM

O=C1NCN(c2ccccc2)C12CCN(CC1COc3ccccc3O1)CC2 (stereo unspecified)
inactive: [1] | [3] | [4] | [5]
active: [2] 23.7 µM

CCOC(=O)CC(=O)CCl
inactive: [1] | [4] | [7] | [5] | [8]
active: [3] 19.3 µM | [6] 24.3 µM

CCCCCCCCCC[N+](C)(C)CCCCCCCCCC
active: [1] 24.5 µM | [2] 668 nM and 433 nM | [3] 841 nM and 433 nM | [4] 16.9 µM and 19.5 µM | [5] 24.8 µM and 30.6 µM

N#C/C=C/C#N
inactive: [2] | [3] | [6] | [4] | [5]

CC(C)CCCCCOC(=O)c1ccccc1C(=O)OCCCCCC(C)C
inactive: [2] | [6] | [4] | [5]

CCc1nn(C)c(C(=O)NCc2ccc(C(C)(C)C)cc2)c1Cl
active: [2] 0.077 µM | [3] 0.0863 µM | [6] 0.0545 µM | [4] 0.195 µM | [5] 0.0863 µM

CCOC(=O)C1(c2ccccc2)CCN(CCC(C#N)(c2ccccc2)c2ccccc2)CC1
inactive: [7]
active: [2] 2.98 µM and 5.31 µM | [3] 3.76 µM and 10.6 µM | [6] 5.31 µM and 9.44 µM | [9] 10.7 µM and 13.4 µM | [8] 26.6 µM and 53.1 µM

CC1(C)CC/C(=C/c2ccc(Cl)cc2)C1(O)Cn1cncn1 (stereo unspecified)
active: [2] 21.6 µM | [3] 60.8 µM | [6] 55.2 µM | [7] 9.63 µM

C=CC(=O)OCCCCOC(=O)C=C
inactive: [5]
active: [2] 27.3 µM | [3] 27.3 µM | [6] 27.3 µM

O=S(=O)(c1ccc(Cl)cc1)c1ccc(Cl)cc1
active: [2] 24.6 µM | [3] 44.8 µM | [6] 52.8 µM
inactive: [5]

O=[N+]([O-])c1cc(C(F)(F)F)c(Cl)c([N+](=O)[O-])c1Cl
active: [2] 0.386 µM | [3] 0.486 µM | [6] 0.386 µM | [4] 21.9 µM | [5] 54.5 µM

O=C(O)C1C2CCC(O2)C1C(=O)O (stereo unspecified)
inactive: [2] | [3] | [6] | [4] | [5]

[Cd+2].[Cl-].[Cl-]
active: [2] 19.5 µM and 24.3 µM | [3] 13.8 µM and 27.3 µM | [6] 13.8 µM and 24.3 µM | [4] 24.8 µM
inactive: [5]

BrC(Br)C(Br)(Br)Br
inactive: [2] | [3] | [6] | [5]

Oc1cc(Cl)c(Cl)c(Cl)c1
active: [4] 32.9 µM
inactive: [2] | [3] | [7] | [5]

CC(C)CC(C)N (stereo unspecified)
inactive: [2] | [3] | [6] | [4] | [5]

CCCCOCN(C(=O)CCl)c1c(CC)cccc1CC
active: [2] 8.63 µM | [3] 9.69 µM | [6] 9.69 µM | [8] 54.5 µM
inactive: [7] | [5]

CCOc1cc(C(C)(C)C)ccc1C1COC(c2c(F)cccc2F)=N1 (stereo unspecified)
active: [2] 26.3 µM | [3] 23.4 µM | [6] 11.7 µM
inactive: [4] | [10] | [7] | [5]

CCOP(=O)(NC(C)C)Oc1ccc(SC)c(C)c1 (stereo unspecified)
active: [2] 7.7 µM | [3] 18.8 µM | [6] 40.1 µM
inactive: [7] | [5]

CC(=O)C(Cl)(Cl)Cl
inactive: [7]
active: [2] 13.2 µM | [3] 16.6 µM | [6] 16.6 µM | [4] 10.6 µM | [9] 5.31 µM | [5] 26.4 µM | [8] 13.2 µM

CCCCCCCCCCCCCCCCCCn1cc[n+](C)c1
active: [2] 1.21 µM | [3] 0.963 µM | [6] 2.16 µM | [4] 13.7 µM | [9] 3.87 µM | [8] 7.65 µM
inactive: [7]
